This passage reports inhibition results from PubChem BioAssay AID1251 (SRMLSC, 2008).

A short description of this experiment: antivirals against arbovirus infection, primary screen, cell-based, full library, 10K replicate subset (AID 1251).
Where [1] appears, read: arbovirus infection cell-based antiviral screen, at 10 µM, stronger effect = higher value.

Structures are written as SMILES. The whole screen tested about 200,000 compounds, of which about 720 (0.36%) were called active. Rule as the data show it: active = inhibition above about 30%; inactive = the rest, inconclusive results apart. The entries come from a sample that favours actives as a whole.

As for `NC(=O)COc1ccc(NC(=O)c2ccccc2-c2ccccc2)cc1`, under setting [1], the inhibition was -1.27% (inactive). Same read-out and setting: with `CC1Cc2nc(SCC(=O)Nc3ccccc3F)n(C)c(=O)c2S1` (stereo unspecified) the figure was 6.16% (inactive).

Regarding `COCCn1c(SCC(=O)Nc2cc(Cl)ccc2OC)nc2c(c1=O)SC(C)C2` (stereo unspecified), the inhibition runs as follows: (arbovirus infection cell-based antiviral screen; at 10 µM; stronger effect = higher value) 31.7% (active); (arbovirus infection cell-based antiviral screen; measured here: 10K subset replicate screen; at 10 µM; stronger effect = higher value) 23%. As to `CCn1c(SCC(=O)Nc2ccccc2F)nc2c(c1=O)SC(C)C2` (stereo unspecified), the inhibition under setting [1] is 13.7% (inactive). On the same count and under the same terms, to `O=C(CSc1ccccc1)Nc1cc(Cl)ccc1Oc1ccccc1` belongs 31.3% (active); to `COc1ccc(C)cc1NC(=O)CSc1ccc(Cl)cc1`, 3.07% (inactive). Regarding `CC(=O)Nc1ccc(SCC(=O)Nc2ccccc2Oc2ccccc2)cc1`, the inhibition under setting [1] was -11.3% (inactive).

On to `C=Cn1c(C(=O)O)ccc1-c1ccc(OC)cc1`, for which the inhibition under setting [1] is -6.55% (inactive). On the same count and under the same terms, to `CCn1c(-c2cccnc2Cl)nc2cc(C)c(C)cc21` belongs 9.84% (inactive); to `Cc1cc(F)ccc1S(=O)(=O)Nc1ncnc2scc(-c3ccc(F)cc3)c12`, 34.8% (active); to `CCn1cnc2scc(-c3ccc(C)c(C)c3)c2c1=O`, -10.7% (inactive). Same read-out and setting: with `COc1ccc(-c2csc3ncnc(Oc4ccc5c(C)cc(=O)oc5c4)c23)cc1` the figure was -19% (inactive); with `Cc1cccc(C)c1NC(=O)Nc1ccccc1-n1ccnc1`, 0% (inactive); with `CCN(/N=C/c1ccc(N(C)C)cc1)c1nc2ccccc2[nH]1`, -9.69% (inactive).

For `CCNC(=S)NNC(=O)C1CCN(Cc2ccccc2)CC1`, the inhibition under setting [1] was 0.25% (inactive).

`CCN(CCO)C(=S)Nc1cc(C(=O)OC)ccc1C(=O)OC`: the inhibition under setting [1] was -0.56% (inactive). With `CC(=O)Nc1ccc(Sc2ccccc2C(=O)N2CCCC2)cn1`, the inhibition under setting [1] is 12.2% (inactive).

Take `CN(C)c1nc(-c2cccnc2)nc(-c2ccc(Cl)cc2)c1C#N`: the inhibition under setting [1] was -9.56% (inactive).

Take `O=C(CCN1CCN(C/C=C/c2ccccc2)CC1)Nc1cccc(F)c1`: the inhibition under setting [1] is -4.37% (inactive). `CC/C(=N\NC(=S)NC(C)C)c1ccc(OC(F)F)cc1`: the inhibition under setting [1] is 1.93% (inactive). Turning to `Cc1ccc(C(CC(=O)O)Nc2nc(N3CCCCC3)nc(N3CCCCC3)n2)cc1` (stereo unspecified), the inhibition under setting [1] is 31.3% (active). Turning to `CC(Nc1nc(N2CCCC2)nc2ccccc12)c1ccccc1` (stereo unspecified), the inhibition under setting [1] is -47.5% (inactive). Still for that read-out and setting: with `CC(=O)NC(CC(=O)O)c1ccc(F)cc1` (stereo unspecified) the figure was 4.26% (inactive). Take `O=[N+]([O-])c1ccc2oc(-c3cccc(O)c3)nc2c1`: the inhibition under setting [1] is 0.35% (inactive). In the case of `COc1ccc(Nc2nc(NCc3ccco3)nc(N/N=C/c3ccccc3Cl)n2)cc1`, the inhibition under setting [1] was -9.8% (inactive). As for `CC1CCCC(NC(=O)c2cccc(N3CCCC3=O)c2)C1C` (stereo unspecified), the inhibition under setting [1] was 15.1% (inactive). Same read-out and setting: to `O=C(Nc1ccc(-c2ccc3nncn3n2)cc1)C1CCCCC1` belongs 2.96% (inactive); to `CC(CC(=O)O)C(=O)c1ccc(Cl)c([N+](=O)[O-])c1` (stereo unspecified), 5.76% (inactive); to `CCO[C@@H]1OC(C(=O)N2CCOCC2)=C[C@H](C)[C@H]1CCCO`, 1.57% (inactive). For `COc1ccc(C(=O)OCC(=O)NC(=O)CCSc2ccccc2)cc1`, the inhibition under setting [1] is -0.73% (inactive).

`Cc1ccccc1Nc1scc(-c2ccc(Br)cc2)[n+]1-c1ccccc1C`: under setting [1], the inhibition was 15.8% (inactive). Take `O=C(CC1C(=O)NCCN1Cc1ccc(-c2ccccc2)cc1)NCC1CCOCC1` (stereo unspecified): the inhibition under setting [1] is 1.09% (inactive). As to `Cc1ccc(CNC(=O)Cn2c(=O)c3sccc3n(Cc3cccc([N+](=O)[O-])c3)c2=O)cc1`, the inhibition under setting [1] is -23.2% (inactive).

Consider `C/C(=N\NC(=O)c1ccc(NS(=O)(=O)c2cccs2)cc1)c1ccc2ccccc2c1`, for which the inhibition under setting [1] is -27.7% (inactive). Consider `O=c1[nH]c(SCc2ccccc2)nnc1-c1ccccc1`, for which the inhibition under setting [1] is 33.1% (active). For `Cc1ccccc1CSc1nnc(-c2ccccc2)c(=O)[nH]1`, the inhibition under setting [1] was 1.96% (inactive). The same measure, in the same setting: with `c1ccc(CSc2nnc(-c3ccco3)c(-c3ccco3)n2)cc1` the figure was 13.1% (inactive); with `O=C(Cn1cnc([N+](=O)[O-])n1)NCCc1ccccc1`, -2.73% (inactive); with `O=C(Cc1c(F)cccc1Cl)Nc1ncc([N+](=O)[O-])s1`, 25.4% (inactive).

In the case of `O=C(CCc1ccccc1)Nc1ncc([N+](=O)[O-])s1`, the inhibition under setting [1] is 14.4% (inactive).

Take `CC(=O)Oc1ccccc1C(=O)Nc1ncc([N+](=O)[O-])s1`: the inhibition under setting [1] was 31.3% (active). On the same count and under the same terms, to `Cc1nc(-c2ccc(NC(=O)c3cccs3)cc2)cs1` belongs -9.57% (inactive); to `Cc1ccc(-c2csc(NNC(=O)c3ccccc3)n2)cc1`, -29.2% (inactive); to `Cc1ccc(-c2csc(NC(=O)c3cccs3)n2)cc1`, 103% (active).

Take `COc1ccc(OC)c(-c2c(=O)n(OCc3ccccc3Br)c3ccccc3[n+]2[O-])c1`: under setting [1], the inhibition is 6.28% (inactive). Consider `O=C(COC(=O)c1ccccc1)Nc1ccccc1Sc1ccccc1`, for which the inhibition under setting [1] was -1.75% (inactive). On the same count and under the same terms, to `O=c1[nH]c(CN2CCN(S(=O)(=O)c3ccc4c(c3)OCCO4)CC2)nc2sc3c(c12)CCCC3` belongs 11.3% (inactive); to `CCCCOc1ccc(NC(=O)[C@@H]2CCCN2C(=O)C2CCN(S(=O)(=O)c3ccc(C)cc3)CC2)cc1`, -16.3% (inactive). In the case of `Cc1cc(C)c(C#N)c(N2CCC(C(N)=O)CC2)n1`, under setting [1], the inhibition is 2.87% (inactive). `CC(NC(=O)C(=O)NN=C1CCC(C(C)(C)C)CC1)c1ccccc1` (stereo unspecified): the inhibition under setting [1] is 1.88% (inactive). On to `Cc1sc2nc(CC(N)=O)[nH]c(=O)c2c1-c1ccccc1`, for which the inhibition under setting [1] is 3.01% (inactive). On the same count and under the same terms, with `Cc1ccsc1C1C(C#N)=C(N)OC2=C1C(=O)CC(C)C2` (stereo unspecified) the figure was -1.92% (inactive); with `C=CCN1C(=O)C(O)(CC(=O)c2ccccn2)c2ccccc21` (stereo unspecified), -2.77% (inactive); with `O=C(Nc1ccc(F)cc1)N1CCCC(c2nc3c(nnn3Cc3ccccc3Cl)c(=O)[nH]2)C1` (stereo unspecified), 12.4% (inactive).

For the molecule `Cc1ccc(NC(=O)N2CCC(c3nc4c(nnn4Cc4c(F)cccc4Cl)c(=O)[nH]3)CC2)cc1`, under setting [1], the inhibition was -3.45% (inactive). `Cc1ccc(C)c(Cn2nnc3c(=O)[nH]c(C(=O)Nc4ccc(F)cc4)nc32)c1`: the inhibition under setting [1] is 39.7% (active). Still for that read-out and setting: to `CSCCNCc1cn(-c2ccc(F)cc2F)nc1-c1ccccc1C` belongs -1.44% (inactive); to `CCOC(=O)Cc1ncccc1C(=O)Nc1ccc(OC(F)(F)F)cc1`, 4.21% (inactive); to `Cc1nn(Cc2ccc(Cl)cc2)c(Cl)c1/C=N/NC(=O)CNc1ccccc1F`, -16.6% (inactive). Still for that read-out and setting: to `CC(=O)Nc1ccc(NC(=S)NC(=O)c2ccc([N+](=O)[O-])c(C)c2)cc1` belongs -7.89% (inactive).

As a reminder, the inhibition is the change of the read-out against control, counted positive when it falls.
